Bioassay records: PubChem BioAssay, National Center for Advancing Translational Sciences (NCATS)
Shown are actives, neighbours in structure and some others; about 0.54% of the full set was active somewhere.
TRPML1 blocker – human mucolipin-1 channel inhibition; activity change, negative = inhibition, % (concentration not given with the values); TRPML1-inducible cells, Ca2+ dye fluorescence, FDSS; hits give low values; inhibition of EC80 agonist-evoked calcium signal; Q9GZU1; actives 0.02% (n = 390,000); in the data active means activity change below about -50%; inconclusive means between about -30% and that limit;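 further: stimulus is agonist 54-4 at its EC80 concentration; on the % scale 0 is the no-effect control and ±100 the full control effect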
Target sequence (Q9GZU1 whole entry, looked up): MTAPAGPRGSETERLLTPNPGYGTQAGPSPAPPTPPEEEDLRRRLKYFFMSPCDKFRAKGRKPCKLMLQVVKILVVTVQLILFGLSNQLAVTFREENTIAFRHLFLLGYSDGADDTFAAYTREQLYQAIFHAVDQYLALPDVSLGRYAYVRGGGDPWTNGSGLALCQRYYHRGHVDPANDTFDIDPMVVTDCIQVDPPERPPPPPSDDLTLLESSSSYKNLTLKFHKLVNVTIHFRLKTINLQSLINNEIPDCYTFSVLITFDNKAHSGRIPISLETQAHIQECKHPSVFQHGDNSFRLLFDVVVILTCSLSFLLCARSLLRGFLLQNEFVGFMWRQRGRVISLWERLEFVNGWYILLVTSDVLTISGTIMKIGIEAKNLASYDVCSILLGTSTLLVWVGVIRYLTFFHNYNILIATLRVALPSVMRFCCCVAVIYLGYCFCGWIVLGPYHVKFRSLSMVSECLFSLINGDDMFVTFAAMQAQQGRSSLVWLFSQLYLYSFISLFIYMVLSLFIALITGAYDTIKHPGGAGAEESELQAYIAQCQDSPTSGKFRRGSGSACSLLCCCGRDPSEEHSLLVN
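Tet-induced TRPML1-DL cells loaded with Ca8 no-wash calcium dye were read kinetically on FDSS. Compound addition was followed by EC80 agonist 54-4 (4 uM final); inhibition was read over 110 s.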
Vif-A3G inh – inhibitors of Vif-APOBEC3G interaction. HeLa A3G-eYFP + Vif (tagged APOBEC3G with the HIV-1 protein that degrades it), YFP fluorescence, overnight. Potency, µM (doses to about 46.1 µM), inactives show top-dose activity, negative = active, usual class: inhibitors. actives 0.076% (n = 410,000); further: potency means the concentration at half of the fitted maximal effect; on the % scale 0 is the no-effect control and ±100 the full control effect; nearly all actives have a fitted effect of over 60% in size
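HeLa cells stably expressing Vif and C-terminally eYFP-tagged A3G, seeded overnight at 37 deg C, then exposed to compound by pintool overnight at 37 deg C. Rise in yellow fluorescence (Ex 488/Em 500-530, Acumen) marks blocked Vif-driven A3G degradation.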
Vif-A3F inh – blocks the Vif interaction with APOBEC3F | actives 0.2% (n = 390,000) | AID 602313 | Potency, µM (highest dose often 46.1 µM), for the others: at the top dose activity, negative = active | HeLa A3F-eYFP + Vif (tagged APOBEC3F with the HIV-1 protein that degrades it), YFP fluorescence increase; further: potency means the concentration at half of the fitted maximal effect; % of control where 0% means no effect; nearly all actives have a fitted effect of over 65% in size
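HeLa cells stably expressing A3F-eYFP plus Vif, plated and incubated overnight at 37 deg C, then exposed to compounds overnight at 37 deg C. Blocked degradation read as raised yellow fluorescence (Ex 488/Em 500-530).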
TRPML1 agonist – activates the human TRPML1 channel | Q9GZU1 | TRPML1-expressing cells, Ca2+ dye fluorescence, FDSS | activation, % (concentration not given with the values) | actives 0.12% (n = 410,000) | AID 624414; in the data active means activation above about 50%; inconclusive means mostly about 30% to 49%; further: 0% is about no effect
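TRPML1-DL cells, Tet-induced overnight (~16 h, 37 degrees C), loaded 45-90 min at room temperature with Ca8 no-wash calcium dye plus quencher. FDSS fluorescence: 10 s baseline, compound pin-transfer, 110 s agonist read, then EC80 54-4 (4uM final) and 110 s antagonist read.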
AT treatment – potential ataxia-telangiectasia treatment; F2112 A-T fibroblasts, KAP-1 phosphorylation AlphaLISA; neocarzinostatin DNA damage 30 min before lysis; Potency, µM (titrated, usually from 57.5 µM), inactives show at the top dose activation, actives largely listed as activators; actives 0.19% (n = 320,000); further: potency means the concentration at half of the fitted maximal effect; % of control where 0% means no effect; nearly all actives have a fitted effect of over 45% in size
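ATM-like activity read as KAP-1 phosphorylation via AlphaLISA donor/acceptor antibody pairs after lysis and 6 hr at 25C. Cells were ATM-null patient fibroblasts (F2112, hTERT), dosed 60 min, then exposed to the DSB inducer NCS for 30 min.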
Active calls of the source: *; ? = inconclusive; . = not tested or not shown. Unless noted, the call rests on the fitted dose curve; in most records, active means well fitted curve in the direction sought with a large enough effect; inconclusive means small, poorly fitted or top-dose-only effect, or another doubt; inactive means no such curve, though single readings can be large; an effect the other way counts as inactive or inconclusive.

SMILES	TRPML1 blocker	Vif-A3G inh	Vif-A3F inh	TRPML1 agonist	AT treatment
CCN(CC)c1ccc2cc(NC(=O)CCC(=O)O)c(=O)oc2c1	2.3	-1.0%	0.3%	?	?
CN(C)c1ccc(/C=N/OC(=O)Nc2ccccc2)cc1	-4.9	-0.5%	-10.9%	1.1	0.3%
Cc1ccc(C)c(N2CCN(S(=O)(=O)c3c(C(=O)N4CCC(C)CC4)c(C)n(C)c3C)CC2)c1	-12.7	1.1%	-1.8%	54.9*	.
CCc1ccc(NC(=O)/C(C#N)=C/c2ccncc2)cc1	21.2	-1.7%	-0.2%	-0.6	-3.9%
COCCNC(=O)CSc1n[nH]c(=O)n1CCc1ccccc1	.	1.1%	1.0%	.	17.8µM*
CC(C)(C)c1ccc(C(=O)NC(=S)NNC(=O)c2cccs2)cc1	-16.2	-9.2%	-13.1%	74.0*	-0.2%
Cn1cc(S(=O)(=O)Nc2ccc(OC(F)(F)F)cc2)c(=O)n(C)c1=O	5.8	-1.3%	-20.4%	-0.2	12.6µM*
COC(=O)N1CCCc2cc(S(=O)(=O)NCc3ccccc3)ccc21	-25.1	0.6%	4.6%	2.6	.
CC1CC1c1ccc(/C=C(\C#N)C(=O)Nc2ccc(Cl)cc2)o1 (configuration not stated)	-7.5	0.9%	-8.1%	27.8	-1.6%
CCOc1ccc(OCC)c(NC(=O)c2cnn(-c3ccc(F)cc3)c2-n2cccc2)c1	15.6	-2.9%	4.8%	2.6	.
Fc1ccc(/C=C\c2nccc3c2[nH]c2ccccc23)cc1	31.0	-24.8%	8.5%	0.7	8.6%
CCCOc1ccc(C(=O)NNC(=S)NC(=O)c2cccs2)cc1	-7.2	-3.4%	-1.7%	53.4*	-8.0%
Cc1ccc(CNC(=O)c2cccc3c2C(=O)c2ccc(N4CCCCC4)cc2S3(=O)=O)cc1	-7.5	?	22.4µM*	50.4*	0.3%
COc1cc2c(NC3CCN(C)CC3)nc(N3CCCN(C)CC3)nc2cc1OCC1CCCCN1 (configuration not stated)	.	2.4%	.	-0.3	.
Cc1ccccc1-c1cc(=O)c2c(O)cccc2o1	-8.5	-7.0%	2.4%	-0.6	39.8µM*
COc1ccc(NS(=O)(=O)c2cn(C)c(=O)n(C)c2=O)cc1	6.0	2.8%	1.6%	1.0	-4.5%
CNC(=S)N(CCc1c(C)[nH]c2ccc(Cl)cc12)Cc1cccnc1	-1.1	-9.1%	4.2%	0.0	0.891µM*
Clc1cccc[n+]1CCCCCC[n+]1ccccc1Cl	.	-5.6%	.	-0.6	.
COc1ccc(C2/C=C\CN(C(=O)C3CCCC3)CC(=O)N2Cc2ccc(F)cc2)cc1 (configuration not stated)	-4.5	3.0%	1.5%	1.2	14.1µM*
O=c1ccc2c(-c3ccccc3)c3ccc(O)cc3oc-2c1	?	8.9%	4.2%	139.4*	?
CCOC(=O)c1cc(-c2ccccc2)n(CC(=O)NC2CCC(C)CC2)c1C (configuration not stated)	-16.1	-6.0%	0.6%	2.8	.
Cc1nn(-c2ccccc2)c(Cl)c1/C=N/NC(=O)CCNc1n[nH]c(=O)[nH]c1=O	12.6	4.1%	3.5%	-0.8	20µM*
CC(=O)N1CCOc2ccc(S(=O)(=O)N3CC(C)CC(C)C3)cc21 (configuration not stated)	-20.7	2.3%	-18.9%	-0.4	5.9%
COc1ccc(-n2c(C)c(C)c3c(NCCN(C)C)ncnc32)cc1	.	-7.7%	-0.3%	.	7.08µM*
COc1cc(C=C(c2nc3ccccc3s2)c2nc3ccccc3s2)ccc1O	26.3	-26.5%	-19.3%	-0.4	0.0%
SMILES	TRPML1 blocker	Vif-A3G inh	Vif-A3F inh	TRPML1 agonist	AT treatment
Cc1ccc(S(=O)(=O)c2cc3ccc(O)cc3oc2=O)cc1C	-1.1	-3.8%	7.9%	3.5	20µM*
Cc1ccc2c(c1)N(C)/C(=C/c1cccc[n+]1CCO)S2	7.8	?	12.6µM*	0.4	-3.7%
Cc1cc2nc3c(=O)n(CCc4ccccc4)c(=O)[nH]c3nc2cc1N	-27.2	?	6.31µM*	114.0*	3.0%
COc1cc(Cl)c(S(=O)(=O)N2CCN(c3c(C)cccc3C)CC2)cc1Cl	21.7	-0.7%	-3.5%	1.7	.
CCC(Cn1nnc2ccccc2c1=O)NC(=O)Nc1ccc(C)cc1 (configuration not stated)	-14.4	-0.8%	1.3%	0.6	.
CCCc1nn2c(=O)cc(COC(=O)c3cccc(NC(=O)CCc4ccccc4)c3)nc2s1	-62.2*	-5.7%	1.6%	2.4	.
CCN(CC)c1ccc2cc(C=O)c(=O)oc2c1	-21.6	-18.0%	?	112.9*	.
Cc1ccc2c(c1)N(C)/C(=C/c1cccc[n+]1C)S2	7.0	?	11.2µM*	0.5	0.0%
COc1ccccc1CNC(=O)C(=O)NCC(c1ccc2c(c1)OCO2)N1CCOCC1 (configuration not stated)	2.9	-0.5%	-2.8%	0.7	.
CC1(C)CC(=O)C(N=Nc2cccc(S(=O)(=O)N3CCOCC3)c2)=C(O)C1	-5.9	-2.8%	-5.9%	0.7	17.8µM*
Cc1cccc2c(C(O)c3cn(C)c4ccccc34)c[nH]c12 (configuration not stated)	.	-20.6%	.	1.4	.
COc1ccc2c(c1)N(C)/C(=C/c1cccc[n+]1C)S2	3.9	12.6µM*	?	1.1	-7.1%
CCCCCCCC(=O)N/N=C(\C)c1ccc(O)cc1O	-11.4	-4.9%	-0.2%	56.6*	0.3%
CCc1ccccc1N(CC)C(=O)c1c(C)oc2ncn(C)c(=O)c12	26.4	-7.0%	-3.2%	0.1	.
Cc1ccc(CNc2nc3ccc(C)cc3n3nnnc23)cc1	3.9	1.3%	1.7%	-0.5	.
COc1cc([N+](=O)[O-])ccc1NC(=O)N1CCC2(CC1)Nc1cc(F)ccc1-n1cccc12	-3.2	-2.2%	-0.1%	-0.1	.
COc1cc(OC)c(Nc2nc3ccc(C)cc3n3nnnc23)cc1Cl	-8.7	-5.0%	-12.7%	0.1	.
Cn1cc(/C=C2\SC(=S)N(NC(=O)c3ccccc3)C2=O)c2ccccc21	3.6	5.5%	?	14.1	-4.9%
CC12CC3CC(C)(C1)CC(C(=O)NC(=S)N1CCOCC1)(C3)C2	2.1	10µM*	2.4%	-0.2	3.0%
Cc1cccc(C=Nc2ccccc2C(N)=O)c1	-2.6	10µM*	-14.8%	-0.5	-2.0%
Cc1ccc(CN(C)S(=O)(=O)c2c(C)noc2/C=C/N(C)C)cc1	1.8	2.2%	0.9%	-0.1	?
